FMDV inh – blocks foot and mouth disease virus. FMDV antiviral cell-based qHTS. Potency, µM (titrated, usually from 57.9 µM), for the others: top-dose activity change, negative = inhibition, most hits filed as inhibitors. actives 1.2% (n = 410,000); calls by dose curve; tested in HEK293T cells; also: read-out not given here; potency is read from the fitted curve at half-maximal effect; nearly all actives have a fitted effect of over 45% in size
MARV entry inh – Marburg virus entry inhibition. Marburg virus pseudotyped entry inhibition, cell reporter. Potency, µM (series often up to 37.8 µM), for the others: at the highest dose activity change, negative = inhibition, most hits filed as inhibitors. actives 1.8% (n = 300,000). AID 540276; calls by dose curve; tested in HEK293 cells; also: potency is read from the fitted curve at half-maximal effect
HCV inh – inhibitors of hepatitis C virus infection | AID 651820 | Huh7.5.1 HCVcc-Cre infection, luciferase reporter, 44 h | Potency, µM (doses to about 41.8 µM), for inactives: at the highest dose activity change, negative = inhibition, hits mostly inhibitors | actives 3.4% (n = 340,000); active = well fitted inhibition curve with a large enough effect; inconclusive = small, poorly fitted or top-dose-only effect, or another doubt; inactive = no such curve, though single readings can be large or run the other way; also: potency is read from the fitted curve at half-maximal effect
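1,000 cells/well; 4 h culture; + compound; + HCVcc-Cre (~0.5 moi); 44 h; luciferase substrate, RT 15 min; read 15 sec.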
HCMV antiviral – inhibitors of human cytomegalovirus | HFF cells, HCMV-luciferase reporter, 72 h; hits give low values | activity change, negative = inhibition, % at 57.5 µM | actives 4.5% (n = 410,000); in the data active = activity change below about -60%; inconclusive = no clear call, values can overlap the other calls; inactive = above about -39%
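After 16 h attachment at 37C, HFF cells received test compound and HCMV-luciferase (1 PFU/cell); reporter luminescence read 72 h later, data normalized against buffer-only and known inhibitor Salinomycin.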
LASV entry inh – inhibitors of Lassa virus binding or cell entry | Lassa virus pseudotype entry inhibition, cell reporter | Potency, µM (top dose mostly 37.9 µM), for inactives: at the highest dose activity change, negative = inhibition, hits mostly inhibitors | actives 1.2% (n = 300,000); calls by dose curve; tested in HEK293 cells; also: potency is read from the fitted curve at half-maximal effect; nearly all actives have a fitted effect of over 50% in size
Numbers without * were called inactive; ? = inconclusive; · = not tested or not shown; ! = a repeat was not active; [ ] = another dose, or the depositor's remark. In the library only some 7.9% were active in any assay of this set; here they are far more common. % is scaled to controls: 0 for no effect and ±100 for the full control effect.

SMILES | FMDV inh | MARV entry inh | HCV inh | HCMV antiviral | LASV entry inh
COc1cc(NC(=O)c2nnn(CC(=O)Nc3cc(C)ccc3C)c2N)cc(OC)c1 | 0% | · | · | -70* | -8%[46.1 µM]
O=c1c2ccccc2c(/C=N/c2ncn[nH]2)c(O)n1Cc1ccccc1 | -4% | ? | ? | -82*! | -18%[46.1 µM]
COc1cc2ccccc2cc1C(=O)Nc1ccc(N2CCN(C(=O)C(C)C)CC2)cc1 | ? | · | 10µM* | -4 | ·
CCc1ccc(NCc2cc3cc4c(cc3n(CC(=O)Nc3ccccc3Cl)c2=O)OCO4)cc1 | 6% | · | · | 9 | -4%[46.1 µM]
O=S1(=O)C=C(SCCN2CCCCC2)c2ccccc21 | 1% | -3% | -21% | -20 | 1%
C=CCOC(=O)C1=C(C)NC(SCC(=O)Nc2ccc(C)c(Cl)c2)=C(C#N)[C@@H]1c1ccco1 | · | 10µM* | · | · | ·
Clc1ccc2nc(-c3cccc(SC4CCCCC4)c3)c(NCc3ccccc3)n2c1 | -31% | · | -4% | -12 | ·
Cc1cccc(NC(=O)CN(C)C(C)C(=O)Nc2ccc(S(=O)(=O)N3CCCC3)cc2)c1C (stereo not drawn) | -18% | ? | ? | 1 | 7%
CC(C)(C)C(=O)O/N=C(\N)Cc1ccc(-c2csnn2)cc1 | -7% | 8.9µM* | 17% | 23 | ?
Cc1ncc(CN2CCCCC2C(=O)Nc2ccc(Oc3ccccc3)nc2)cn1 (stereo not drawn) | -13% | 29% | 19% | -10 | 0%
O=C(Nc1ccccc1C(=O)NC(Cc1ccccc1)C(=O)NC1CCCCC1)c1ccccc1 (stereo not drawn) | -22% | -1% | -11% | ? | -25%
CC(=O)Nc1ccc(-n2c(=O)c3ccccc3c3ccccc3c2=O)cc1 | 28µM* | -9% | 2% | 95 | ?
CCc1cc(=O)oc2c(C)c(OC(C)C(=O)N3CC[C@@]4(O)CCCC[C@H]4C3)ccc12 (stereo partly drawn) | 0% | · | 0.89µM* | 21 | ·
O=C(Nc1ccccc1)c1cccc(-c2nnc(-c3ccccc3)o2)c1 | -6% | 14% | 13% | 6 | 2%
CCCCn1c(SCC(=O)Nc2cc(NC(=O)c3ccco3)ccc2C)nc2ccccc2c1=O | -12% | ? | ? | -76* | ?
NS(=O)(=O)c1ccc(N/N=C/c2cn(-c3ccccc3)nc2-c2cccs2)c([N+](=O)[O-])c1 | ? | 10µM* | 11µM* | -113* | ?
COc1ccc(S(=O)(=O)N2CCCCC2)cc1NC(=O)c1cccc(S(=O)(=O)N2CC(C)OC(C)C2)c1 (stereo not drawn) | -17% | · | -13% | 8 | ·
CN(C)CCCn1c(SCC(=O)Nc2nc(-c3cccc(Br)c3)cs2)nc2ccccc2c1=O | -13% | 11µM* | 10µM* | ? | ?
CCC(CO)Oc1cc(NCc2ccc(Cl)cc2)c2ncn(C(C)C)c2c1 (stereo not drawn) | -27% | · | 2.2µM* | -18 | ·
Cc1ccccc1OCC(=O)Nc1ccc(C(=O)Nc2ccccc2C(=O)O)cc1 | -1% | -8%[46.1 µM] | 3% | -70* | 5%[46.1 µM]
O=C1Nc2cc(C(=O)NCCCN3CCCC3)ccc2S/C1=C/c1ccccc1F | -18% | · | ? | -37 | ·
CCC(C)NC(=O)Cn1ccc2cc(S(=O)(=O)N3CCCCC3)ccc21 (stereo not drawn) | -9% | · | · | -33 | 26%[46.1 µM]
COc1ccc(CN(C(=O)c2nsc(Cl)c2Cl)C(C(=O)NC2CCCC2)c2ccc(C)cc2)cc1 (stereo not drawn) | 13% | ? | ? | ? | 16µM*
COc1ccccc1-c1cc(C(=O)N/N=C/c2sccc2C)c2ccccc2n1 | ? | 13µM* | ? | ? | ?
O=C(N/N=C/c1ccc(-c2cccc([N+](=O)[O-])c2)o1)c1ccccc1O | 7% | ? | -16% | 9 | ?
SMILES | FMDV inh | MARV entry inh | HCV inh | HCMV antiviral | LASV entry inh
COc1ccc(C(=O)Nc2nnc(SCC(=O)NCc3ccco3)s2)cc1OC | -12% | 9% | · | 24 | ?
COc1ccc(CCNC(=O)c2ccc(CN3CCC(Cc4ccccc4)CC3)cc2)cc1OC | ? | ? | ? | -1 | 6%
OCCN1CCN(c2ncnc3c2ncn3[C@H]2CN(Cc3ccc(F)cc3)C[C@@H](CO)O2)CC1 | -4% | · | · | -10 | ·
CCC(C)NC(=O)Cn1c(=O)n(-c2ccc(Cl)c(Cl)c2)c(=O)c2c(C)c(C(=O)N(CC)CC)sc21 (stereo not drawn) | 5% | · | · | -1 | -1%[46.1 µM]
CC(C)n1cc(CN2CCC(C(=O)Nc3ccc(Oc4ccccc4F)cc3)CC2)cn1 | -29% | · | 11µM* | ? | ·
CCCCCc1nnc(NC(=O)Cn2cnc3ccccc3c2=O)s1 | -11% | -7% | 19% | ? | -1%
CCCc1c(C(=O)OCC)[nH]c2c1C(=O)CCC2 | -12% | · | ? | -19 | ·
O=C(COc1ccc(C(=O)c2ccccc2)cc1)NC1CCCCCC1 | ? | ? | 11µM* | ? | ?
COc1cc2c(cc1OC)[C@@H]1O[C@](c3ccsc3)(C2)Oc2cc(C)n(Cc3ccccc3)c(=O)c21 | · | -14%[14.2 µM] | · | · | ·
CN(C)c1nc(N/N=C\c2ccc(Cl)c([N+](=O)[O-])c2)nc(Nc2ccc(F)cc2)n1 | ? | ? | 22µM* | 39 | 1%
Cc1ccc(N(CC(O)Cn2c3ccccc3c3ccccc32)S(=O)(=O)c2ccc(F)cc2)cc1 (stereo not drawn) | ? | ? | · | -92* | -19%[46.1 µM]
COc1ccc(OC)c(C(C[N+](=O)[O-])c2c(C)cc3ccccn23)c1 (stereo not drawn) | 22µM* | ? | ? | 48 | ?
Nc1ccc(Br)c2c1C(=O)c1ccccc1C2=O | 2% | 40% | 10µM* | · | 1%
Cc1nc2ccc(N)cc2s1 | -5% | · | ? | -27 | ·
C/C(=N\Nc1nc2ccccc2[nH]1)c1cc2ccccc2o1 | -56% | ? | ? | 96 | -13%
COc1ccc(Nc2nc(N)nc(CN3CCOCC3)n2)cc1 | 17% | -1%[46.1 µM] | 13% | 12 | -6%
CSc1nc2c([nH]c3ccccc32)c(=O)n1-c1ccc(C)cc1 | -10% | · | · | 2 | -8%[46.1 µM]
CCc1cc(=O)oc2c(C)c(OCC(=O)Nc3ccc(S(=O)(=O)N(CC)CC)cc3)ccc12 | -16% | -12%[46.1 µM] | · | 0 | -3%[46.1 µM]
O=C(c1ccco1)N1CCC2(CC1)CN(c1ccccc1)C2 | -27% | · | · | · | ·
COc1ccc(CN2CCN(C(=O)CCC(=O)Nc3nnc(C4CCCCC4)s3)CC2)cc1F | ? | -28%[46.1 µM] | ? | -73* | -3%[46.1 µM]
O=C(CSc1cnc2ccccc2n1)c1ccc(F)cc1 | 18% | ? | -8% | 3 | 5.8µM*
COc1ccc(N2CCN(C(=O)Cn3cnc4nc5c(cc4c3=O)CCCC5)CC2)cc1 | -12% | · | · | -18 | -10%[46.1 µM]
Cc1ccc2c(c1)CN(CCNC(=O)c1ccc3nc(C)[nH]c3c1)CC(C)O2 (stereo not drawn) | -5% | · | · | · | ·
CN1CCC(C2(O)c3ccccc3CCc3ccccc32)CC1 | 6% | 18µM* | 7% | ? | -2%
O=C(CCc1cn(Cc2ccccc2F)c2ccccc12)NCc1ccc(Cl)cc1 | 10µM* | · | · | -27 | -2%[46.1 µM]
CC1(C(=O)Nc2ccc3c(c2)OCO3)CCN1C(=O)Cc1ccc(-c2ccccc2)cc1 (stereo not drawn) | 0% | · | · | -81* | ·

Screening results (PubChem BioAssay)
